From PubChem BioAssay
SW480 rereplic – DNA re-replication induction in SW480 cells; AID 624297; 340,000 tested, 1.8% active; Potency, µM (top dose mostly 46.1 µM), for the others: at the top dose re-replication activation, hits mostly activators; SW480 DNA re-replication, Hoechst DNA content imaging, 48 h; further: % of control where 0% means no effect; nearly all actives have a fitted effect of over 55% in size
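Treated cells incubate 48 hr (37 C, 5% CO2), are stained 40 min with Hoechst, and nuclear fluorescence is enumerated; a rise in nuclei with high DNA signal marks re-replication.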
MCF10A rereplic – DNA re-replication induction in MCF 10a cells. MCF 10A DNA re-replication, Hoechst nuclear intensity, 48 h. Potency, µM (titrated, usually from 46.1 µM), for the others: top-dose activity, positive = re-replication, hits mostly activators. 350,000 tested, 2.9% active; further: % of control where 0% means no effect; nearly all actives have a fitted effect of over 50% in size
KB-3-1 cytotox – KB-3-1 parental cell cytotoxicity; KB-3-1 viability, CellTiter-Glo ATP luminescence, 72 h; Potency, µM (titrated, usually from 46.1 µM), usual class: cytotoxic; 400,000 tested, 1.4% active; AID 1347075; further: on the % scale 0 is the no-effect control and ±100 the full control effect; nearly all actives have a fitted effect of over 60% in size
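Cytotoxicity in the drug-sensitive parental line KB-3-1 was scored as loss of CellTiter-Glo luminescence following 72 h incubation with compound. Values come from curve fitting of normalized concentration-response data.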
KB-V1 cytotox – kills drug-selected multidrug resistant KB-V1 cells. KB-V1 MDR cells viability, CellTiter-Glo, 72 h. Potency, µM (series often up to 46.1 µM), most hits filed as cytotoxic. 400,000 tested, 3.4% active; further: on the % scale 0 is the no-effect control and ±100 the full control effect; nearly all actives have a fitted effect of over 60% in size
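Cells of the MDR subline KB-V1 are plated, dosed with compound at multiple concentrations, and incubated 72 h at 37 degrees C; CellTiter-Glo is then added and luminescence read after 10 min.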
ELG1 DNA repair – blocks ELG1-dependent DNA repair in HEK293T cells | 330,000 tested, 2.3% active | HEK293T ELG1-luciferase reporter, luminescence, 16 h; DNA damage induced by 5-fluorouridine | Potency, µM (top dose mostly 46.1 µM), for the others: at the highest dose activity change, negative = inhibition, hits mostly inhibitors; further: on the % scale 0 is the no-effect control and ±100 the full control effect; nearly all actives have a fitted effect of over 55% in size
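Luminescence from the luciferase reporter, measured 30 min after ONE-Glo reagent at room temperature, was the read-out. Beforehand, 2,000 cells per well were exposed for 16 hr at 37 °C to 5-fluorouridine together with compound or vehicle.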
An asterisk follows results filed as active. The list is not random: actives were taken first. Their share in the collection is about 8.2%. The call rests on the fitted dose curve; in most records, active means well fitted curve in the direction sought with a large enough effect; inconclusive means small, poorly fitted or top-dose-only effect, or another doubt; inactive means no such curve, though single readings can be large; an effect the other way counts as inactive or inconclusive. Potency means the concentration at half of the fitted maximal effect.

Screening COc1cc(NC(=O)CCCN2C(=O)CCn3nc(-c4cn(C)c5ccccc45)cc32)cc(OC)c1 returned KB-3-1 cytotox inactive and KB-V1 cytotox inactive.
`O=C(NCCCn1ccnc1)c1nn2c(C(F)(F)F)cc(-c3ccccc3)nc2c1Cl` gave SW480 rereplic 6.5µM*, MCF10A rereplic -1%, KB-3-1 cytotox inactive, KB-V1 cytotox inactive and ELG1 DNA repair -8%.
CC(C)C(=O)N1CCN(c2ccccc2NC(=O)c2cc([N+](=O)[O-])ccc2N2CCOCC2)CC1 was read as SW480 rereplic -8%, MCF10A rereplic -3%, KB-3-1 cytotox inconclusive, KB-V1 cytotox inconclusive and ELG1 DNA repair inconclusive.
Screening COc1ccccc1-c1cn[nH]c1-c1ccc(OCc2ccc([N+](=O)[O-])cc2)cc1O returned SW480 rereplic -1%, MCF10A rereplic 4%, KB-3-1 cytotox inactive, KB-V1 cytotox inactive and ELG1 DNA repair inconclusive.
Screening Cc1ccc(C)c(OCCC(=O)Nc2cc(S(=O)(=O)N3CCCCC3)ccc2C)c1 returned SW480 rereplic -1%, MCF10A rereplic inconclusive, KB-3-1 cytotox inactive, KB-V1 cytotox inactive and ELG1 DNA repair inconclusive.
For Cc1n[nH]c(C)c1S(=O)(=O)N1CCCC(C(=O)NCc2ccc(F)cc2)C1 (centres undefined) the results were SW480 rereplic -59%, MCF10A rereplic 0.73µM*, KB-3-1 cytotox inactive, KB-V1 cytotox inactive and ELG1 DNA repair 11%.
`CC(=O)NC(Cc1ccc(F)c(F)c1)C(=O)NC1CCN(c2c(Cc3ccccc3)c(C)nc3ncnn23)CC1` (centres undefined) gave SW480 rereplic -10%, MCF10A rereplic 8%, KB-3-1 cytotox inactive, KB-V1 cytotox inactive and ELG1 DNA repair 5%.
For CCOC(=O)/C(O)=C(\C#N)c1nc2ccccc2[nH]1 the results were SW480 rereplic -4%, MCF10A rereplic 7%, KB-3-1 cytotox inactive, KB-V1 cytotox inconclusive and ELG1 DNA repair 16%.
Screening N#Cc1nc(-c2ccc(OCc3ccc(Cl)cc3)cc2)oc1NCc1cccnc1 returned SW480 rereplic -3%, MCF10A rereplic 11µM*, KB-3-1 cytotox inactive, KB-V1 cytotox inactive and ELG1 DNA repair 18%.
`CS(=O)(=O)c1ccc(C(=O)N2CC(=O)Nc3ccccc32)cc1` gave SW480 rereplic -1%, MCF10A rereplic -3%, KB-3-1 cytotox inactive, KB-V1 cytotox inactive and ELG1 DNA repair 0%.
For COc1c(Cl)cc(Cl)cc1/C=C/C(=O)c1ccc(NC(=O)c2cccs2)cc1 the results were SW480 rereplic 6.5µM*, MCF10A rereplic 3.7µM*, KB-3-1 cytotox inconclusive, KB-V1 cytotox 18µM* and ELG1 DNA repair inconclusive.
For CN(Cc1cccs1)C(=O)c1ccc(S(=O)(=O)N2CCCCC2)cc1 the results were SW480 rereplic -1%, MCF10A rereplic 5%, KB-3-1 cytotox inactive, KB-V1 cytotox inconclusive and ELG1 DNA repair -9%.
Cc1ccc(NC(=O)Cn2cc(S(=O)(=O)N3CCCC3)c(S(=O)(=O)N3CCCC3)c2)cc1C was read as KB-3-1 cytotox inactive and KB-V1 cytotox inconclusive.
Screening COc1ccc(S(=O)(=O)N(CC(=O)NCc2ccco2)c2ccccc2OC)cc1 returned SW480 rereplic -12%, MCF10A rereplic -27%, KB-3-1 cytotox inactive, KB-V1 cytotox inactive and ELG1 DNA repair 0%.
Screening CC(C)(C)C(=O)Nc1ccc(-c2nc3ccccc3s2)cc1 returned KB-3-1 cytotox inactive and KB-V1 cytotox inactive.
For Cc1cccc(C)c1NC(=O)CN(C)C(=O)c1ccc(-c2cccc(C(F)(F)F)c2)o1 the results were SW480 rereplic 4.1µM*, MCF10A rereplic -27%, KB-3-1 cytotox inactive, KB-V1 cytotox inactive and ELG1 DNA repair inconclusive.
For O=C(Cc1cccs1)N/N=C/C(Br)=C/c1ccccc1 the results were SW480 rereplic 14%, MCF10A rereplic 18µM*, KB-3-1 cytotox inactive, KB-V1 cytotox inactive and ELG1 DNA repair inconclusive.
For CCC(C)NCCCCOc1ccc(Cl)cc1C (centres undefined) the results were SW480 rereplic inconclusive, MCF10A rereplic inconclusive, KB-3-1 cytotox inactive, KB-V1 cytotox 16µM* and ELG1 DNA repair 11%.
N#Cc1nc(-c2ccc(OCc3ccccc3)cc2)oc1NCCCn1ccnc1 was read as SW480 rereplic -27%, MCF10A rereplic -2%, KB-3-1 cytotox inconclusive, KB-V1 cytotox 23µM* and ELG1 DNA repair inconclusive.
For COc1ccc(CNC(=O)N2[C@H]3CC[C@@H]2C=C(c2ccc(F)cc2OCc2ccccc2)C3)cc1OC the results were KB-3-1 cytotox inactive and KB-V1 cytotox inconclusive.
For Cc1ccc(C)c(-n2c(N)c(C#N)c3nc4ccccc4nc32)c1 the results were KB-3-1 cytotox inactive and KB-V1 cytotox inactive.
For Clc1cccc(Nc2nc(N3CCOCC3)nc(N3CCOCC3)n2)c1 the results were SW480 rereplic 51%, MCF10A rereplic 15%, KB-3-1 cytotox inactive, KB-V1 cytotox inactive and ELG1 DNA repair inconclusive.
Screening Cc1cc2[nH]c3c4ccccc4nc(C)c3c2cc1C returned SW480 rereplic 10%, MCF10A rereplic 26%, KB-3-1 cytotox 10µM* and KB-V1 cytotox inconclusive.
Screening c1ccc(N2CCN(Cc3cnc(N4CCOCC4)s3)CC2)cc1 returned SW480 rereplic 3%, MCF10A rereplic inconclusive, KB-3-1 cytotox inactive, KB-V1 cytotox 13µM* and ELG1 DNA repair inconclusive.
`Cc1cc2c(cc1C)N[C@]1(C[C@H]3CCCC(=O)N4CC[C@@H](C1)[C@@H]34)C(=NC1CCCCC1)N2` gave KB-3-1 cytotox inactive and KB-V1 cytotox inactive.
O=C(Nc1ccc(Cl)c(-c2nc3ccccc3[nH]2)c1)c1cccnc1 was read as SW480 rereplic 3%, MCF10A rereplic 1%, KB-3-1 cytotox inactive, KB-V1 cytotox 21µM* and ELG1 DNA repair inconclusive.
`COc1ccccc1S(=O)(=O)N(C)C[C@H]1OCc2cnnn2CCCC(=O)N([C@H](C)CO)C[C@H]1C` gave KB-3-1 cytotox inactive and KB-V1 cytotox inactive.
